In PubChem BioAssay (EPA / NIEHS):
Results filed as inconclusive are left out. Calls of active or inactive are those of the source. The calls were made as follows: active = hit-call score of the fitted dose curve at least 0.9, where 1 is the maximum; inconclusive = response in the unintended direction; inactive = score below 0.9.

What follows are compounds tested against Androgen receptor (Homo sapiens) (UniProt P10275) (assay: ATG_AR_TRANS: Attagene TRANS-FACTORIAL HepG2 Assay for human Androgen Receptor (AR) (AID 2282973)). Conditions: HepG2 Attagene TRANS-FACTORIAL AR reporter transcription.
How it was run: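 Readout is reporter transcript abundance, quantified by fluorescent RT-PCR products separated on capillary electrophoresis. Human HepG2 liver cells carried transiently transfected NR-Gal4 chimera plus GAL4-UAS reporter constructs and were dosed for 24 h; activity scored upward versus DMSO.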

Chain of Androgen receptor (Homo sapiens) (P10275 whole entry, looked up, the tested form may be a part): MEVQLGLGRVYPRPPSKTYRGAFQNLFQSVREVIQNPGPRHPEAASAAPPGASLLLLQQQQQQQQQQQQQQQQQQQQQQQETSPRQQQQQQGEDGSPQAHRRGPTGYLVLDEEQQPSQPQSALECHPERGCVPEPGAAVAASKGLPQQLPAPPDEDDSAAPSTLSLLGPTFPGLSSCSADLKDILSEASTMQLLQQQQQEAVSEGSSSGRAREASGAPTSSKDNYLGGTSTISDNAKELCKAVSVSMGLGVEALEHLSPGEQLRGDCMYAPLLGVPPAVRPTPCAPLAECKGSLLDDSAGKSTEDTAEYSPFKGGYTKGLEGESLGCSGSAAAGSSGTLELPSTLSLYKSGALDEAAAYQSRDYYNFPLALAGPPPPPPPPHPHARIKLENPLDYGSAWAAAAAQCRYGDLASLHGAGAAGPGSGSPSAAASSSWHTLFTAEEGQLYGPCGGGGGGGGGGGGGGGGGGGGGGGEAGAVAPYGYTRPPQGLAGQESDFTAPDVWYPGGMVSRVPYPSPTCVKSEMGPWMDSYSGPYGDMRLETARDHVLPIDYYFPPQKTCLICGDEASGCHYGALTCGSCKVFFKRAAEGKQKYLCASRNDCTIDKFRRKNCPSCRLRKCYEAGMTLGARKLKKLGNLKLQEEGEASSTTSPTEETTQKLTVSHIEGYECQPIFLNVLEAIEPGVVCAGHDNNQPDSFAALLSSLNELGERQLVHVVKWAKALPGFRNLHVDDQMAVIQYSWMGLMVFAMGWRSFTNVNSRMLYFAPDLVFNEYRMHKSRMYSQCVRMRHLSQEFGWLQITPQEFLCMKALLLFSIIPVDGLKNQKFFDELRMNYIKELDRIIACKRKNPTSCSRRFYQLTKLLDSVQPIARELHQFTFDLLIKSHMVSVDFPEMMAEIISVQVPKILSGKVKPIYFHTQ

Compound | outcome
O=S(=O)(O)c1cc(S(=O)(=O)O)c2ccc3c(S(=O)(=O)O)cc(S(=O)(=O)O)c4ccc1c2c43 | inactive
NCC(F)(F)C(F)(F)C(F)(F)C(F)(F)F | inactive
NCC(F)(F)C(F)(F)C(F)(F)C(F)(F)C(F)(F)C(F)(F)F | inactive
CCOC(=O)CC(=O)C(F)(F)C(F)(F)F | inactive
CCCCCCCOC(=O)c1ccccc1C(=O)OCCCCCCC | inactive
CC(=O)OC1CCCCC1C(C)(C)C (stereo not given) | inactive
CCOc1ccc(NC(C)=O)cc1 | inactive
CC(Oc1cc(Cl)ccc1Cl)C(=O)O (stereo not given) | inactive
NCCCN1CCN(CCCN)CC1 | inactive
BrCc1cccc(Oc2ccccc2)c1 | inactive
CC=C(C)C=CC=C(C)C | inactive
CC(CC=O)CCCC(C)(C)O (stereo not given) | inactive
O=S(=O)(O)c1ccc(Nc2nc(Nc3ccc(C=Cc4ccc(Nc5nc(Nc6ccc(S(=O)(=O)O)cc6)nc(N(CCO)CCO)n5)cc4S(=O)(=O)O)c(S(=O)(=O)O)c3)nc(N(CCO)CCO)n2)cc1 | inactive
O=CC(F)(F)C(F)(F)C(F)(F)C(F)F | inactive
CN(C)CCOc1ccc(/C(=C(/CCCl)c2ccccc2)c2ccccc2)cc1 | inactive
Clc1cccnc1 | inactive
CC(=O)Nc1ccc(S(N)(=O)=O)cc1 | inactive
CCC(C)(C)C1CCC(=O)CC1 | inactive
C#CC(C)N(C)C(=O)Nc1ccc(Cl)cc1 (stereo not given) | inactive
N#Cc1ccc(C(c2ccc(C#N)cc2)n2cncn2)cc1 | inactive

Compound | outcome
CCC(CC)CO | inactive
O=C1CCC(=O)N1 | inactive
CCCCCCCCCCCCCCCCCC[N+](C)(C)Cc1ccccc1 | inactive
Cc1ccc(C)c(O)c1C | inactive
O=C(O)CCCCCCCCCC(=O)O | inactive
CO[Si](CCCNCCN)(OC)OC | inactive
Oc1ccc(Cl)cc1Cc1cc(Cl)ccc1O | inactive
CCc1cccc(C)c1N | inactive
CCc1cccc(C)c1N(C(=O)C(=O)O)C(C)COC (stereo not given) | inactive
O=C(O)c1cccc(Cl)n1 | inactive
CN(C)Cc1ccccc1O | inactive
CC(C)CC(=O)CC(C)CC(C)C (stereo not given) | inactive
CCCCCCCCCCOC(=O)c1ccccc1C(=O)OCCCCCCCC | inactive
N=C1C=CC(=C(c2ccc(N)cc2)c2ccc(N)cc2)C=C1 | inactive
Cn1cccc1 | inactive
Nc1cc([N+](=O)[O-])ccc1O | inactive
CC1CNCC(C)O1 (stereo not given) | inactive
C=C(C)[C@H]1CC=C(C)C(=O)C1 | inactive
CCCCCC(=O)O | inactive
COCC1CCC(CO)CC1 (stereo not given) | inactive
